Out of some 87,000 compounds screened, about 360 (0.41%) were called active. The entries come from a sample that favours actives as a whole. Unmarked numbers belong to inactive results. Rule as the data show it: active = cytotoxicity above about 50%; inactive = the rest.
Test: HT1080 cell viability loss – fluorescence readout (AID 620);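 also: cells exposed to compound overnight then 4 h with Alamar Blue; 0% = vehicle DMSO and 100% = killing control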
Conditions: at 10 µM, stronger effect = higher value
Compound CCOC(=O)C1=C(C)NC2=C(C(=O)CC(c3cccs3)C2)C1c1cccs1 (stereo unspecified) has a cytotoxicity of 5.7%. With CCc1cc2c(=O)n(Cc3ccco3)c(SCC(=O)N3CCCc4ccccc43)nc2s1 the cytotoxicity was -1.5%. With CN(C)CCCNC(=O)CC(c1ccccc1)c1ccccc1O (stereo unspecified) the cytotoxicity was 5.3%. For CN1C(=O)CC(Sc2ncccc2C(=O)O)C1=O (stereo unspecified), the cytotoxicity was 1.8%. For Cc1c(C(=O)OCC(C)C)[nH]c2c1C(=O)CC(c1cccs1)C2 (stereo unspecified), the cytotoxicity was 66% (active). Compound O=C1CCCN1c1ccc(S(=O)(=O)NCCOc2ccccc2)cc1 has a cytotoxicity of -6.1%. Work on Cc1ccc(Oc2cc(-n3nc(C)cc3C)ncn2)cc1 yielded a cytotoxicity of -3.6%. For Clc1ccc(C2C3=C(Nc4ncnn42)c2ccccc2CC3)cc1 (stereo unspecified), the cytotoxicity was -2.4%. For CCN1C(=O)/C(=C\N2CCCc3ccccc32)SC1=S, the cytotoxicity was 52.5% (active). In the case of CCn1cc(C(=O)O)c(=O)c2cnc(N3CCN(C(=O)Nc4cccc5ccccc45)CC3)nc21, the cytotoxicity is reported as -1.8%. For O=C(NCc1ccccn1)[C@@H]1C[C@H]1[C@@H](NP(=O)(c1ccccc1)c1ccccc1)c1ccccc1, the cytotoxicity was -17.9%. Cc1onc(-c2ccccc2)c1C(=O)Nc1cccc(C#N)c1 gave a cytotoxicity of -1.8%. Compound Cc1cc(N2CCCC2=O)cc(C)c1S(=O)(=O)NCCOc1ccccc1 has a cytotoxicity of 0.6%. With CCC(C)[C@H](NC(=O)NCc1cccs1)C(=O)O (stereo partly specified) the cytotoxicity was 8.7%. Work on Cc1nn(C)cc1C1C2=C(CC(C)(C)CC2=O)OC2=C1C(=O)CC(C)(C)C2 yielded a cytotoxicity of 14.2%. CCOC(=O)c1[nH]c(C)c(C(=O)Nc2ccc(C)c(F)c2)c1C showed a cytotoxicity of -2.9%. Work on COc1ccccc1CNC(=O)C(=O)NCC1CCCO1 (stereo unspecified) yielded a cytotoxicity of 0.9%. CCSc1nnc(NC(=O)c2cccc(OCc3c(C)noc3C)c2)s1 gave a cytotoxicity of -11.1%. For Cc1c(C(=O)OC2CCC(C)CC2)[nH]c2c1C(=O)CCC2 (stereo unspecified), the cytotoxicity was 0.6%. With Cc1ccc(CN2CCN(C(=O)CCN3C(=O)c4ccccc4C3=O)CC2)cc1 the cytotoxicity was 6.3%. With COc1ccccc1N1CCN(C(=O)C2c3ccccc3Oc3ccccc32)CC1 the cytotoxicity was 56% (active). Work on Cc1noc(C)c1C(=O)N1CCN(CCc2ccccc2)CC1 yielded a cytotoxicity of -0.7%. In the case of CCOc1cc(C(=O)N2CCc3cc(OC)c(OC)cc3C2)ccc1OC(F)F, the cytotoxicity is reported as 59.3% (active). Work on O=C1CC(c2cccs2)c2cc3c(cc2N1)OCCO3 (stereo unspecified) yielded a cytotoxicity of -3.6%. For CCCCN(CCCC)S(=O)(=O)c1ccc(OC)c2ncccc12, the cytotoxicity was 32.7%. In the case of CC1CCCCC1NC(=O)CCn1c(=O)oc2ccccc21 (stereo unspecified), the cytotoxicity is reported as -4%. Oc1c(CN2CCOCC2)cc(COCc2ccccc2)c2cccnc12 showed a cytotoxicity of 20.5%. Compound O=S(=O)(c1ccccc1C(F)(F)F)N1CCC(n2cnc3ccccc32)CC1 has a cytotoxicity of -0.9%. Cc1cc(NC(=O)COC(=O)c2cccc(S(=O)(=O)N3CCOCC3)c2)no1 showed a cytotoxicity of 8.4%. In the case of O=c1[nH]c(=O)n([C@H]2C[C@H](O)[C@@H](CO)O2)cc1C(F)(F)F, the cytotoxicity is reported as 4.2%. With O=C(OCn1ncc(Br)c(Br)c1=O)c1ccc(F)cc1 the cytotoxicity was 95.8% (active). O=C(Nc1cccc(-c2cnc3ccccc3n2)c1)c1ccco1 showed a cytotoxicity of -2.2%. Cn1c(=N)n(CC(O)c2ccco2)c2ccccc21 (stereo unspecified) gave a cytotoxicity of -14.7%. Work on CCOc1ccc(-c2nnc3sc(-c4ccccc4OC)nn23)cc1 yielded a cytotoxicity of 22%. In the case of O=C(NC1CCCCCC1)c1cc2n(n1)C(C(F)(F)F)CC(c1ccco1)N2 (stereo unspecified), the cytotoxicity is reported as -4.1%. With c1ccc(-c2noc(C3CCCCC3)n2)nc1 the cytotoxicity was -7.2%. For OC(CCCCN1CCCCC1)c1ccccc1 (stereo unspecified), the cytotoxicity was -4.7%. With Cc1cc(C)c2nc(SCC(=O)Nc3ccccc3N3CCOCC3)c(C#N)cc2c1 the cytotoxicity was 4.9%. CC(C)N(c1ccccc1)c1ccc(NC(=O)C2CCCO2)cc1 (stereo unspecified) showed a cytotoxicity of -3.8%. For Cc1cc(C(=O)NCCN2CCN(c3cccc(Cl)c3)CC2)n(-c2ccccc2)n1, the cytotoxicity was 55.9% (active). In the case of COC1(OC)N=C(N)C2(C#N)C(c3cccc(Oc4ccccc4)c3)C12C#N (stereo unspecified), the cytotoxicity is reported as 0.4%. CCn1ncc(Br)c1C(=O)NC(C)c1ccccc1 (stereo unspecified) gave a cytotoxicity of 9%. Work on CCOc1c(OC)cccc1C1CC(=O)Nc2cc(OC)c(OC)cc21 (stereo unspecified) yielded a cytotoxicity of -2.2%. For CCOC(=O)c1[nH]c(C)c(C(=O)OCC)c1C, the cytotoxicity was 2.3%. Compound CCOC(=O)c1sc(Nc2ccccc2)nc1C has a cytotoxicity of 15%. With CCOc1ccc(C2=Nn3c(nnc3-c3ccccc3OC)SC2)cc1 the cytotoxicity was 62.9% (active). For CC1=CC(C)(C)N(S(=O)(=O)c2ccc(C)cc2)c2ccccc21, the cytotoxicity was 64.3% (active). In the case of CCN(CC)c1ccc(-c2nn3c(-c4ccccc4OC)nnc3s2)cc1, the cytotoxicity is reported as 50.1% (active). Work on COc1ccc(OC)c(C2CC(=O)c3c([nH]c(C(=O)OC(C)C)c3C)C2)c1 (stereo unspecified) yielded a cytotoxicity of 10.6%. Compound COc1ccc(CCNS(=O)(=O)c2ccc3c(c2)oc(=O)n3C)cc1OC has a cytotoxicity of 3.2%. Cc1ccc(N=Nc2c(C)[nH][nH]c2=O)c(C)c1 showed a cytotoxicity of 1.8%. In the case of Cc1c(C(=O)OCCOC(C)C)[nH]c2c1C(=O)CC(c1ccco1)C2 (stereo unspecified), the cytotoxicity is reported as 66.2% (active). In the case of COc1ccc(-c2cnc3nc[nH]c(=O)c3n2)cc1, the cytotoxicity is reported as -12.3%. Work on COc1cccc2sc(Nc3nnc(-c4ccccc4Cl)o3)nc12 yielded a cytotoxicity of -3.2%. For Cc1cccc(N(C)C(=O)COc2cc(=O)n(C)c3ccccc23)c1, the cytotoxicity was 2%. In the case of c1ccc(NCc2nnc3n2CCCCC3)cc1, the cytotoxicity is reported as 1.8%. With NS(=O)(=O)c1ccc(Nc2nc(-c3ccc4ccccc4c3)cs2)cc1 the cytotoxicity was -2.9%. In the case of CC(=O)n1cc(Nc2ccccc2C(=O)O)c2ccccc21, the cytotoxicity is reported as 0.2%. In the case of Cc1cc(NC(=O)c2oc3ccccc3c2C)ccc1-n1cnnn1, the cytotoxicity is reported as 75.3% (active). For CCOc1ccccc1C1CC(=O)NC2=C1C(=O)CCC2 (stereo unspecified), the cytotoxicity was 11.2%. CCOc1ccc(N(C(=O)Cn2nnc3ccccc32)C(C(=O)NC(C)(C)CC)c2cccn2C)cc1 (stereo unspecified) gave a cytotoxicity of 15%. With COc1ccc(Nc2cc(C)nc(-n3nc(C)cc3C)n2)cc1 the cytotoxicity was 65.9% (active). COc1cc(CNc2cc(C)ccc2C)cc(OC)c1OC showed a cytotoxicity of -14.1%. For CCCCCCCC(=O)OCC(O)CO (stereo unspecified), the cytotoxicity was -0.9%. CN(C)S(=O)(=O)c1ccc(S(=O)(=O)N(CC(=O)Nc2ccccc2)Cc2ccco2)cc1 showed a cytotoxicity of 4.9%. With COc1ccc2nc3oc(C(=O)N4CCN(c5ccccc5F)CC4)cc3cc2c1 the cytotoxicity was -0.7%.

Source: PubChem BioAssay AID620 (Sanford-Burnham Center for Chemical Genomics, 2007)
